# Source: the supplement of paper PMC10498489
# Out of some 2,300 compounds screened, about 330 (14%) showed activity. These entries were drawn from the full list. Values without a mark were called inactive.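 The calls were made as follows: active = median modified Z-score above 1.96; inactive = 1.96 or below.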
# Test system: HepG2 Srxn1-GFP reporter cells (+30 nM CDDO-Me)
# Assay: Srxn1-GFP intensity median modified Z-score relative to plate median; higher = stronger NRF2 / oxidative stress reporter activation, active = hit call of the paper
# Settings: 10 µM; exposure time: 24h
# Method in brief: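 The modified Z-score of GFP intensity was computed per plate, and the median over replicates is reported. HepG2 Srxn1-GFP BAC reporter cells in three replicate plates were treated for 24 h with compound at 10 μM plus an NRF2 activator at 30 nM (≤0.1% DMSO). Per-cell cytoplasmic GFP came from confocal images, excluding those with under 100 cells, and scaling used 1.4826 × median absolute deviation.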
row,SMILES,Srxn1-GFP intensity median modified Z-score
1,NCc1cccnc1 [euspeclibcmpd1239],-0.224
2,CC(C)[N+](C)(CCC(C(N)=O)(c1ccccc1)c1ccccc1)C(C)C [euspeclibcmpd164],0.396
3,CC(C)c1cccc(C(C)C)c1O [euspeclibcmpd699],-0.02
4,C[C@]12CCC(=O)CC1=CC=C1C2CC[C@@]2(C)C1CC[C@@]2(O)CCC(=O)O (some centres not stated) [euspeclibcmpd2339],-0.283
5,CCC(C(=O)[C@H](C)[C@@H](O)[C@H](C)[C@@H]1O[C@@H]([C@@H](CC)C(=O)O)CC[C@@H]1C)[C@H]1OC2(C=C[C@@H](O)[C@]3(CC[C@@](C)([C@H]4CC[C@](O)(CC)[C@H](C)O4)O3)O2)[C@H](C)C[C@@H]1C (some centres not stated) [euspeclibcmpd2084],6.06 (active)
6,CC(C)(C)NCC(O)c1cc(Cl)c(N)c(Cl)c1 (configuration not stated) [euspeclibcmpd1154],-0.331
7,CCC(N)C(O)c1ccc(O)c(O)c1 (configuration not stated) [euspeclibcmpd646],-0.33
8,CN1CC(CNC(=O)OCc2ccccc2)C[C@H]2c3cccc4c3c(cn4C)CC21 (some centres not stated) [euspeclibcmpd1151],-0.466
9,COc1cc2c(c(OC)c1OC)-c1ccc(=O)c(O)cc1C(NC(C)=O)CC2 (configuration not stated) [euspeclibcmpd2248],-0.142
10,COc1cc2c(c(OC)c1OC)-c1ccc(OC)c(=O)cc1[C@@H](NC(C)=O)CC2 [euspeclibcmpd73],13.3 (active)
11,CNC(=O)Oc1ccc2c(c1)[C@]1(C)CCN(C)[C@@H]1N2C [euspeclibcmpd611],0.455
12,C[C@H]1C[C@@H](O)[C@]2(O)[C@@]13CC(=O)OC[C@@]2(C)[C@](C)(O)C(=O)C3 [euspeclibcmpd1475],0.639
13,COc1ccc(CN2CCNCC2)c(OC)c1OC [euspeclibcmpd1198],0.677
14,CCOC(=O)c1cncn1[C@H](C)c1ccccc1 [euspeclibcmpd826],-0.145
15,O=C(O)C1[O][Sb]2[O]C(=O)C([O]2)C(C(=O)O)[O][Sb]2[O]C(=O)C1[O]2 (configuration not stated) [euspeclibcmpd2437],3.34 (active)
16,CC(=O)OC1CN2CCC1CC2 (configuration not stated) [euspeclibcmpd385],-0.0983
17,O=[N+]([O-])C(Br)(CO)CO [euspeclibcmpd2257],6.25 (active)
18,COc1ccc(C(=O)O)cc1OC [euspeclibcmpd2003],-0.455
19,C[C@]12CC[C@H](O)CC1=CCC1C2CC[C@]2(C)C(=O)CC[C@@H]12 (some centres not stated) [euspeclibcmpd1201],-0.236
20,OCC(O)[C@H]1O[C@@H]2O[C@H](C(Cl)(Cl)Cl)O[C@@H]2[C@H]1O (some centres not stated) [euspeclibcmpd1184],0.0668
21,O=C(NC(=O)c1c(F)cccc1F)Nc1cc(Cl)c(OC(F)(F)C(F)C(F)(F)F)cc1Cl (configuration not stated) [euspeclibcmpd1213],13.1 (active)

row,SMILES,Srxn1-GFP intensity median modified Z-score
1,CCC1(CC)C(=O)NC(=S)NC1=O,1.23
2,CC1=CC(=O)c2c(O)cccc2C1=O [euspeclibcmpd1444],67.7 (active)
3,O=C1C=CC(=O)c2c(O)cccc21 [euspeclibcmpd1492],0.761
4,CC1(C)C2CC(=O)[C@]3(C)C(CC[C@@]4(C)[C@H](c5ccoc5)OC(=O)C5O[C@]543)[C@@]2(C)C(=O)C[C@H]1O (some centres not stated) [euspeclibcmpd1592],-0.255
5,N#Cc1[nH]n(-c2c(Cl)cc(C(F)(F)F)cc2Cl)c(=N)c1[S+]([O-])C(F)(F)F (configuration not stated) [euspeclibcmpd821],-0.323
6,O=C1CC[C@@]2(O)[C@H]3Cc4ccc(O)c5c4C2(CCN3CC2CC2)C1O5 (some centres not stated) [euspeclibcmpd560],-0.0532
7,Cc1c[nH]cn1 [euspeclibcmpd2111],-0.158
8,CC1=CCC[C@@H]2C1(C)CCC(C)[C@@]2(C)CC/C(C)=C/Cn1c[n+](C)c2c(=N)nc[nH]c21 (some centres not stated) [euspeclibcmpd1491],13.7 (active)
9,COc1ccc2c(c1O)[C@@]13CCN(C)[C@@H](C2)C1=CC(OC)C(=O)C3 (some centres not stated) [euspeclibcmpd1375],-0.172
10,CC(C)c1ccc2c(c1O)CCC1c3coc(O)c3CC[C@]21C (some centres not stated) [euspeclibcmpd2379],-0.468
11,Nc1ccc([As](=O)(O)O)cc1 [euspeclibcmpd2461],11.1 (active)
12,O=C1CC2OCC=C3CN4CC[C@]56c7ccccc7N1C5[C@H]2[C@H]3CC46 (some centres not stated) [euspeclibcmpd327],-0.00366
13,COP(=S)(OC)Oc1ccc(SC)c(C)c1 [euspeclibcmpd1025],-0.288
14,O=C(CCCN1CCC2(CC1)C(=O)NCN2c1ccccc1)c1ccc(F)cc1 [euspeclibcmpd405],10.2 (active)
15,C#C[C@]1(O)CCC2C3CC=C4CC(=O)CCC4C3CC[C@@]21C (some centres not stated) [euspeclibcmpd2269],1.21
16,C#C[C@]1(O)CCC2C3CC=C4CC(=O)CCC4C3CC[C@@]21C (some centres not stated) [euspeclibcmpd2279],0.0789
17,CCCCOC(=O)c1ccccc1C(=O)OCCCC [euspeclibcmpd1242],-0.441
18,CCCCCCCCC(=O)NCc1ccc(O)c(OC)c1 [euspeclibcmpd1268],-0.241
19,CC1CCC2(OC1)OC1C(O)C3C4CCC5CC(OC6OC(CO)C(OC7OC(CO)C(O)C(OC8OCC(O)C(O)C8O)C7OC7OC(CO)C(O)C(OC8OC(CO)C(O)C(O)C8O)C7O)C(O)C6O)C(O)CC5(C)C4CCC3(C)C1C2C (configuration not stated) [euspeclibcmpd1933],22.3 (active)
20,C[C@H]1CC[C@]2(NC1)OC1CC3C4CCC5C[C@@H](O[C@@H]6O[C@H](CO)[C@H](O[C@H]7O[C@H](CO)[C@@H](O)[C@H](O[C@@H]8OC[C@@H](O)[C@H](O)[C@H]8O)[C@H]7O[C@@H]7O[C@H](CO)[C@@H](O)[C@H](O)[C@H]7O)[C@H](O)[C@H]6O)CC[C@]5(C)C4CC[C@]3(C)C1[C@@H]2C (some centres not stated) [euspeclibcmpd480],71.3 (active)
21,C[C@@H]1CC[C@@]2(NC1)O[C@H]1C[C@H]3C4CC=C5C[C@@H](O)CC[C@]5(C)C4CC[C@]3(C)C1[C@@H]2C (some centres not stated) [euspeclibcmpd1732],0.173

row,SMILES,Srxn1-GFP intensity median modified Z-score
1,CC(=O)O[C@H]1C[C@H](O[C@H]2[C@@H](O)C[C@H](O[C@H]3[C@@H](O)C[C@H](O[C@H]4CC[C@@]5(C)C(CCC6C5C[C@@H](O)[C@]5(C)C(c7coc(O)c7)CC[C@]65O)C4)O[C@@H]3C)O[C@@H]2C)O[C@H](C)[C@H]1O[C@@H]1O[C@H](CO)[C@@H](O)[C@H](O)[C@H]1O (some centres not stated) [euspeclibcmpd420],-0.493
2,CCNC1(c2cccs2)CCCCC1=O (configuration not stated) [euspeclibcmpd629],-0.153
3,O=C1NC(=O)C(=O)C(=O)N1 [euspeclibcmpd1767],0.258
4,NC(=O)C[S@@+]([O-])C(c1ccccc1)c1ccccc1 [euspeclibcmpd2097],0.795
5,O=c1[nH]c(=O)n(Cl)c(=O)n1Cl [euspeclibcmpd2375],0.319
6,c1cncc(C2CCCCN2)c1 (configuration not stated) [euspeclibcmpd1406],0.116
7,COc1ccc2c(c1)[C@]13CCCC[C@@H]1[C@H](C2)N(C)CC3 [euspeclibcmpd87],0.145
8,CC1(C)C(=O)C=C[C@@]2(C)C1C[C@@H](O)[C@]1(C)C2CC[C@@]2(C)[C@H](c3ccoc3)OC(=O)C3O[C@]321 (some centres not stated) [euspeclibcmpd1629],32.4 (active)
9,CC(=O)O[C@@H]1CC2C(C)(C)C(=O)C=C[C@]2(C)C2CC[C@]3(C)C(=CC(=O)O[C@H]3c3ccoc3)[C@@]21C (some centres not stated) [euspeclibcmpd1551],38.8 (active)
10,CC(=O)OC1CC(OC(C)=O)C2(C)C(CC(OC(C)=O)C3(C)C2CCC2(C)C(c4ccoc4)C(=O)C4OC423)C1(C)C (configuration not stated) [euspeclibcmpd1943],1.55
11,CC1(C)C(=O)C2O[C@@H]2[C@@]2(C)C1C[C@@H](O)[C@]1(C)C2CC[C@@]2(C)[C@H](c3ccoc3)OC(=O)C3OC321 (some centres not stated) [euspeclibcmpd1634],0.977
12,CC1(C)C2CC(=O)[C@]3(C)C(CC[C@@]4(C)[C@H](c5ccoc5)OC(=O)C5OC543)[C@@]2(C)[C@@H](O)C[C@H]1O (some centres not stated) [euspeclibcmpd1573],-0.392
13,COC(=O)C1CC(OC(C)=O)C(=O)C2C1(C)CCC1C(=O)OC(c3ccoc3)CC12C (configuration not stated) [euspeclibcmpd1949],-0.455
14,CC(CC(C(N)=O)(c1ccccc1)c1ccccc1)N(C)C (configuration not stated) [euspeclibcmpd819],-0.42
15,C[N+]12CC[C@@]34c5ccccc5N5C(=O)CC6OCC=C(C1)[C@H](CC32)[C@@H]6C54 (some centres not stated) [euspeclibcmpd1705],-0.091
16,COc1cc2c(cc1O)CCNC2C (configuration not stated) [euspeclibcmpd1467],-0.387
17,CCOP(=S)(OCC)Oc1ccc2c(C)c(Cl)c(=O)oc2c1 [euspeclibcmpd1023],1.02
18,C[C@H]1O[C@H](O[C@H]2[C@H](O)[C@@H](O)[C@@H](O)[C@H](O)[C@@H]2O)[C@@H](N)C[C@@H]1N=C(N)C(=O)O [euspeclibcmpd1430],-0.17
19,NCCc1cc(O)c(O)cc1O [euspeclibcmpd220],-0.288
20,CC[C@H]1C[N@]2CCC1C[C@@H]2[C@@H](O)c1ccnc2ccc(OC)cc12 [euspeclibcmpd2090],0.772
